Reference: article PMC8384837, “Expanding the binding specificity for RNA recognition by a PUF domain”
Changes are numbered by the printed parent chain.

Experiments:
Assay in all cases: yeast three-hybrid, YBZ-1, SC-Leu-His + 0.5 mM 3-AT, 4 days
Conditions in all cases: tags: N-Gal4 AD-HA kept; label: inside an RPR1-promoter hybrid RNA with tandem MS2 sites; ssRNA
PUM1 PUF domain R4-SCM = PUM1 PUF domain R4-SCM (Homo sapiens, UniProt Q14671 828-1176, N971S;H972C;Q975M)
Method in brief: (§1)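 A centromeric plasmid in strain YBZ-1 co-expressed Pumilio-1 PUF domain libraries, randomized at the three base-contacting residues of each repeat, with matching RNA elements; the strain carries a LexA–MS2 coat fusion and a HIS3 reporter. After four days on SC-Leu (input) or SC-Leu-His + 0.5 mM 3-AT (selection), the repeat regions were PCR-amplified and Illumina-sequenced. The interaction score is the log change in variant frequency from input to selection, using log2 and a pseudocount of 1 where absent.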

PUM1 PUF domain R3-RPS = PUM1 PUF domain R3-RPS (Homo sapiens, UniProt Q14671 828-1176, C935R;R936P;Q939S)
Method in brief: as §1

PUM1 PUF domain R2-GFD = PUM1 PUF domain R2-GFD (Homo sapiens, UniProt Q14671 828-1176, N899G;Y900F;Q903D)
Method in brief: as §1

PUM1 PUF domain R8-KFH = PUM1 PUF domain R8-KFH (Homo sapiens, UniProt Q14671 828-1176, N1122K;Y1123F;Q1126H)
Method in brief: as §1

PUM1 PUF domain R8-KWW = PUM1 PUF domain R8-KWW (Homo sapiens, UniProt Q14671 828-1176, N1122K;Y1123W;Q1126W)
Method in brief: as §1

PUM1 PUF domain R6-NRQ = biological target: T1, PUM1 PUF domain R6-NRQ (Homo sapiens, UniProt Q14671 828-1176, Y1044R)
T1 sequence: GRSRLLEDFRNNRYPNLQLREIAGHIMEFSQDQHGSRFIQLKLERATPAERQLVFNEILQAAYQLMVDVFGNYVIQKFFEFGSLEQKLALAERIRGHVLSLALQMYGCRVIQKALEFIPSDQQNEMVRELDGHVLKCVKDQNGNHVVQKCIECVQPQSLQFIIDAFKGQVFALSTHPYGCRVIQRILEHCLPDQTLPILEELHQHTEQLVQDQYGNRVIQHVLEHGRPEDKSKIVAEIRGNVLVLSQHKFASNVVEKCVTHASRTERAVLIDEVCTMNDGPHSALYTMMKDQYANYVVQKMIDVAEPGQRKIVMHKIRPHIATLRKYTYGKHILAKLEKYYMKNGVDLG
Method in brief: as §1

PUM1 PUF domain R6-FYR = biological target: T2, PUM1 PUF domain R6-FYR (Homo sapiens, UniProt Q14671 828-1176, N1043F;Q1047R)
T2 sequence: T1 sequence with N216F, R217Y, Q220R
Method in brief: as §1

PUM1 PUF domain R3-LYQ = PUM1 PUF domain R3-LYQ (Homo sapiens, UniProt Q14671 828-1176, C935L;R936Y)
Method in brief: as §1

PUM1 PUF domain R5-GKD = PUM1 PUF domain R5-GKD (Homo sapiens, UniProt Q14671 828-1176, C1007G;R1008K;Q1011D)
Method in brief: as §1

PUM1 PUF domain R5-GCR = PUM1 PUF domain R5-GCR (Homo sapiens, UniProt Q14671 828-1176, C1007G;R1008C;Q1011R)
Method in brief: as §1

GGCUAGAACUAGUGGAUCCCCCGGCGCCCGGCGGCUCGAGCCCGGGUAAGUGUACAUAGUCUGCAUGCCGCCGGGCGCCAUGCCUGCAGGUCGACUCUAGAAAACAUG
binding signal (PUM1 PUF domain R4-SCM): 3.79 log2 enrichment (interaction score)

GGCUAGAACUAGUGGAUCCCCCGGCGCCCGGCGGCUCGAGCCCGGGUAAGUGUAAUUAGUCUGCAUGCCGCCGGGCGCCAUGCCUGCAGGUCGACUCUAGAAAACAUG
binding signal (PUM1 PUF domain R3-RPS): 3.4 log2 enrichment (interaction score)

GGCUAGAACUAGUGGAUCCCCCGGCGCCCGGCGGCUCGAGCCCGGGUAAGUGUAAAGAGUCUGCAUGCCGCCGGGCGCCAUGCCUGCAGGUCGACUCUAGAAAACAUG
binding signal (PUM1 PUF domain R2-GFD): 4.7 log2 enrichment (interaction score)

GGCUAGAACUAGUGGAUCCCCCGGCGCCCGGCGGCUCGAGCCCGGGUAAGCGUAAAUAGUCUGCAUGCCGCCGGGCGCCAUGCCUGCAGGUCGACUCUAGAAAACAUG
binding signal (PUM1 PUF domain R8-KFH): 3.24 log2 enrichment (interaction score)
binding signal (PUM1 PUF domain R8-KWW): 5.85 log2 enrichment (interaction score)

GGCUAGAACUAGUGGAUCCCCCGGCGCCCGGCGGCUCGAGCCCGGGUAAGUGUAAAUAGUCUGCAUGCCGCCGGGCGCCAUGCCUGCAGGUCGACUCUAGAAAACAUG
binding signal (PUM1 PUF domain R6-NRQ): 7.58 log2 enrichment (interaction score)
binding signal (PUM1 PUF domain R8-KFH): 2.89 log2 enrichment (interaction score)
binding signal (PUM1 PUF domain R6-FYR): 4.96 log2 enrichment (interaction score)
binding signal (PUM1 PUF domain R3-LYQ): 3.33 log2 enrichment (interaction score)
binding signal (PUM1 PUF domain R4-SCM): 2.65 log2 enrichment (interaction score)
binding signal (PUM1 PUF domain R3-RPS): 0.42 log2 enrichment (interaction score)
binding signal (PUM1 PUF domain R8-KWW): 3.43 log2 enrichment (interaction score)

GGCUAGAACUAGUGGAUCCCCCGGCGCCCGGCGGCUCGAGCCCGGGUAAGUGUUAAUAGUCUGCAUGCCGCCGGGCGCCAUGCCUGCAGGUCGACUCUAGAAAACAUG
binding signal (PUM1 PUF domain R5-GKD): 3.71 log2 enrichment (interaction score)
binding signal (PUM1 PUF domain R5-GCR): 3.22 log2 enrichment (interaction score)

GGCUAGAACUAGUGGAUCCCCCGGCGCCCGGCGGCUCGAGCCCGGGUAAGUGUCAAUAGUCUGCAUGCCGCCGGGCGCCAUGCCUGCAGGUCGACUCUAGAAAACAUG
binding signal (PUM1 PUF domain R5-GKD): 2.2 log2 enrichment (interaction score)
binding signal (PUM1 PUF domain R5-GCR): 5.08 log2 enrichment (interaction score)
